Screening results (PubChem)
Sampled rows, rich in hits. Any-hit rate of the full collection: about 12%.
DAT uptake mod: changed hDAT dopamine uptake under cocaine IC80, either direction, primary screen, cocaine antagonist project, cell-based, LLC-PK1 hDAT, [14C]-dopamine uptake, MLSMR | Sodium-dependent dopamine transporter (Homo sapiens), Q01959 | LLC-PK1 hDAT cells, [14C]-dopamine uptake with cocaine IC80; actives deviate in either direction | B-score at 10 µM | 110,000 compounds, 1.3% hits | AID 449768, 2010;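 active = Z score or B-score, a plate-position-corrected score, falls beyond the plate's 99.7% confidence bounds, in either direction; inactive = both scores lie inside the 99.7% bounds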;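 also: scored against the spread of the other compound wells on the same plate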
D1 allo mod: D1 CRE-luciferase signal change, two-sided – cell-based, HEK293 D1, dopamine EC30, D1 allosteric modulator project, primary screen; D(1A) dopamine receptor (Homo sapiens), P21728; dopamine EC30 potentiation; actives deviate in either direction; B-score at 10 µM; 58,000 compounds, 5.9% hits;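 active = luminescence count or its row- and column-corrected plate score outside the 99.7% band of the plate's sample wells, on either side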
PostGolgi ctrl: growth inhibition of yeast control strain, primary screen, counter-screen for post-Golgi transport modulator project; AID 738, 2007; efflux-deficient yeast background strain, growth absorbance A615, 16 h; 98,000 compounds, 5% hits; inhibition, % at 10 µM
PLAP activator: PLAP enzyme activators, biochemical, luminescence, HTS | purified PLAP enzyme, luminescent substrate read-out; active compounds read high | activation fold at 20 µM | 96,000 compounds, 1.2% hits | AID 696, 2007; in the data active = activation fold above about 2
Cav32 inh: Cav3.2 calcium influx blockers – cell-based, Fluo-4 calcium fluorescence, FDSS, MLSMR library, primary screen | Cav3.2-expressing cells; active compounds read low | 100,000 compounds, 4% hits | Voltage-dependent T-type calcium channel subunit alpha-1H (Homo sapiens), O95180 | B-score at 10 µM;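 active = single-dose well whose peak fluorescence ratio is a statistical outlier from its plate by either plate-standardised score or position-corrected B-score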
PostGolgi yeast: phenotypic screen on post-Golgi transport, primary screen. post-Golgi transport phenotypic cell assay. inhibition, % at 10 µM. 98,000 compounds, 0.9% hits;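 also: yeast cells grown in 1536-well plates; yeast grown about 18 h at 30C before absorbance read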
D1 PAM confirm: D1 receptor positive allosteric modulators, retest, confirmation, cell-based, HEK293 D1, CRE-luciferase, duplicate; shares compounds with D1 allo mod; dopamine EC30 potentiation; active compounds read high; luminescence at 10 µM; 2,200 compounds, 88% hits; AID 642, 2007;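 active = luminescence in either of two replicates above the same-plate mean plus 3 SD of the low-dose dopamine control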
D1 ag no DA: D1 receptor agonism without dopamine, confirmation, mechanism study for D1 allosteric modulator project, cell-based, HEK293 D1, CRE-luciferase, secondary assay 1 | luminescence at 10 µM | luminescence, no dopamine; active compounds read high | 1,900 compounds, 0.8% hits | shares compounds with D1 allo mod | AID 646, 2007; in the data active = luminescence above about 3900
Isoprot counter: alters isoproterenol CRE-luciferase response in HEK293 cells; shares compounds with D1 allo mod; HEK293 D1 CRE-luciferase, isoproterenol EC30 counter-screen; calls only at 10 µM; 2,200 compounds, 63% hits;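 active = luminescence in either replicate above plate mean of wells with a partly effective reference agonist dose plus 3 SD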;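 also: isoproterenol raises cAMP through native beta-adrenoceptor Gs so signal bypasses D1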
Active calls of the source: *; i = inactive; nt = no result shown; + = active, no number. Rule as the data show it, unless noted: active = inhibition above about 30%; inactive = the rest.

SMILES	DAT uptake mod	D1 allo mod	PostGolgi ctrl	PLAP activator	Cav32 inh	PostGolgi yeast	D1 PAM confirm	D1 ag no DA	Isoprot counter
Cc1cc(NC(=O)C2CCC2)n(-c2ccccn2)n1	1.63	7.62*	1.8	1.1	0.438	-3.7	20484*	1604	+
COC(=O)C1=C(CCc2ccccc2)NC(=O)NC1c1ccc([N+](=O)[O-])cc1 (stereo not drawn)	1.85	nt	nt	nt	-1.4	nt	nt	nt	nt
COCCNC(=O)CSc1nc(-c2ccc(OC)c(OC)c2)cc(C(F)(F)F)n1	0.799	9.35*	9.4	1.3	0.208	-10.0	12172*	1680	+
COCCOC(=O)C1=C(C)NC(=O)NC1c1c(F)cccc1Cl (stereo not drawn)	-1.22	-1.32	0.6	0.9	0.419	12.2	nt	nt	nt
O=C1Nc2ccccc2C1(O)Cc1ccncc1 (stereo not drawn)	-0.594	-0.0462	-0.6	1	0.53	5.6	nt	nt	nt
CCOC(=O)c1c(N)n[nH]c1-c1ccc(OC)cc1	-0.778	8.95*	5.7	1.3	1.24	22.4	16256*	nt	+
O=C(Nc1ccc(N2CCOCC2)cc1)c1cn2ccccc2n1	nt	nt	-4.8	0.9	nt	-4.2	nt	nt	nt
O=C(COc1cccc(-n2cnnn2)c1)Nc1ccccc1	1.05	nt	nt	nt	-0.00408	nt	nt	nt	nt
Cc1csc(SCC(=O)c2c(N)n(C)c(=O)n(C)c2=O)n1	nt	nt	17.8	1	nt	-3.4	nt	nt	nt
NC(=O)c1cc(Br)cc2c3c([nH]c12)CCCC3	0.0601	3.89*	77.8*	0.9	-0.408	5.2	11200*	1388	+
CC(C)n1c(=S)[nH]c2c1c(=O)[nH]c(=O)n2C	-0.566	nt	1.3	1	-0.268	1.1	nt	nt	nt
COc1ccc(N(CC(=O)Nc2cc(OC)ccc2OC)S(=O)(=O)c2c(C)nn(C)c2C)cc1	nt	8.74*	9.3	1.6	nt	-5.5	14244*	1416	+
O=c1nc2scc(-c3ccccc3)n2c2ccccc12	-1.01	3.39*	13.7	0.8	1.28	2.4	17356*	1720	i
CCCCCCn1c(NCC)nc2c1c(=O)[nH]c(=O)n2C	-1.13	5.31*	9.9	1.2	0.281	13.3	9696*	1604	+
CCOc1ccc(C(=O)Nc2nnc(C)s2)cc1OCC	-0.11	5.93*	-2.4	0.9	0.485	25.8	13964*	nt	+
CC1(C)CC(=O)c2sc(NC(=O)c3ccc4ncsc4c3)nc2C1	0.815	nt	2.9	1.4	-0.0558	-5.6	nt	nt	nt
CCOc1ncccc1C(=O)OCc1ccc(C(=O)OC)o1	0.0981	8*	5.8	1.2	-0.044	17.2	16096*	1680	+
O=C(CSc1nnc(-c2ccccc2Br)o1)N1CCc2ccccc2C1	2.88*	9.92*	2.0	1.1	-1.31	-11.0	18392*	1512	+
CCN=C1SC(CC(=O)Nc2ccccc2OCC)C(=O)N1CC (stereo not drawn)	1.64	2.75*	8.1	1.3	1.38	16.2	9772*	1564	i
O=C(Nc1cccc(F)c1)C1CCN(C(=O)c2ccccc2Cl)CC1	1.65	nt	-0.1	1.3	0.775	7.6	nt	nt	nt
